From PMC4336329 (PLoS ONE, 2015)
Among all 310,000 compounds or so, about 14,000 (4.5%) showed an effect of 50% or more. Effects have a minus sign here. The sample as a whole holds a higher share of strong results than the screen did.

target: human ether-à-go-go-related gene (hERG) potassium channel (human, UniProt Q12809); test: primary screen, population patch clamp on CHO cells stably expressing hERG; higher = less effect of the substance
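Further: peak tail current of the secondary pulse compared with the same well before compound.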

Sequence of human ether-à-go-go-related gene (hERG) potassium channel (Q12809 whole entry, looked up): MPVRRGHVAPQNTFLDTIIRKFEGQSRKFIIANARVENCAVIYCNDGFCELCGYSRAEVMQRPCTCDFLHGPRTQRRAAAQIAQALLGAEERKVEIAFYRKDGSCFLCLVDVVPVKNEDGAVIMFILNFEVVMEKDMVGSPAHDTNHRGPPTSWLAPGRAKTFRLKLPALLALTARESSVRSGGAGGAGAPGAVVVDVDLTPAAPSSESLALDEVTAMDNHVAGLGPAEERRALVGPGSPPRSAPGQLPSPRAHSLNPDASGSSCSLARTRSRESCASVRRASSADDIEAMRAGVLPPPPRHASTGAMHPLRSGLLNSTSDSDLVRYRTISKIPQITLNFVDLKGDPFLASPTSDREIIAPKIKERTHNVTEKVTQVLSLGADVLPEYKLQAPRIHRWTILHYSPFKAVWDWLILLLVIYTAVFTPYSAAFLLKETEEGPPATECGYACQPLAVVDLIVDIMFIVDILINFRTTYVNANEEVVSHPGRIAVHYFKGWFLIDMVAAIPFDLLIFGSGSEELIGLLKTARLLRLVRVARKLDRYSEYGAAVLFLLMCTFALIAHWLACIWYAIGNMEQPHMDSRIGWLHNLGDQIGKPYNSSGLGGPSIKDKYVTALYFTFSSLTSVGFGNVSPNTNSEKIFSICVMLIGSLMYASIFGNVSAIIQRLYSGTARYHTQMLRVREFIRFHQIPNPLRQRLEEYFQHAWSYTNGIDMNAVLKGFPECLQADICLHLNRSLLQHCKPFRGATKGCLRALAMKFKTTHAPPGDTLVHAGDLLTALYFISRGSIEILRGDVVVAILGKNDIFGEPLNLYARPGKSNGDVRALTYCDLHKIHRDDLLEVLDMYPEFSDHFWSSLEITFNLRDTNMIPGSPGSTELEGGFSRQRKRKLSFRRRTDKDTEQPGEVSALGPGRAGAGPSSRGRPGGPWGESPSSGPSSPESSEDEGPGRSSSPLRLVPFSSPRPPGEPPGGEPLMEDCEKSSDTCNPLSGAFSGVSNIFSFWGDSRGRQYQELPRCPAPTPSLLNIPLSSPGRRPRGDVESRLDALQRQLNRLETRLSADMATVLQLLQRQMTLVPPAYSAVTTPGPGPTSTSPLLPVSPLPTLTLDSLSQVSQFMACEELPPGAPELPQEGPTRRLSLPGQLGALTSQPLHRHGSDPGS

SMILES | hERG current change (%, negative = inhibition) at 10uM
NS(=O)(=O)c1ccc(Oc2ccc(S(N)(=O)=O)cc2)cc1 | 0.75%
Cc1ccccc1Cn1c(C(C)O)nc2ccccc21 (centres unmarked) | 4.7%
Cc1occc1-c1nnc(SCC(=O)Nc2ccccc2)n1C(C)c1ccccc1 (centres unmarked) | -37.6%
CC(=O)c1ccccc1NS(=O)(=O)c1ccc2c(c1)CC(=O)N2 | 2.66%
Cc1cnc(-c2nnc(N(C)C(=O)C3CCCO3)s2)cn1 (centres unmarked) | 2.91%
Nc1nc(CN2CCN(c3ccccc3)CC2)nc(Nc2ccc(Cl)cc2)n1 | -76%
CC(=O)N1CCN(c2ccc(C(N)=O)cc2[N+](=O)[O-])CC1 | 8.73%
CC(=O)Nc1cccc(NC(=O)CSc2nnc(NC(=O)c3ccco3)s2)c1 | 4.45%
O=C(CSc1nc(=O)n(CCCN2CCOCC2)c2c1CCC2)Nc1ccc([N+](=O)[O-])cc1 | -60.4%
Cc1sc2ncn(CC(=O)NCC(=O)N3CCC4(CC3)OCCO4)c(=O)c2c1C | -4.54%
CCC(C)NC(=O)C1CCC(CNS(=O)(=O)c2ccc3c(c2)N(C(C)=O)CCO3)CC1 (centres unmarked) | 6.84%
CCOc1ncccc1C(=O)OCc1csc(CC(=O)Nc2ccccc2C)n1 | 0.199%
CC1(C)CC(=O)c2cnc(NC(=O)C3CCCC3)nc2C1 | -12.6%
CCCc1cc(C(=O)Nc2sc3c(c2C(=O)OCC)CCCC3)no1 | 6.07%
Cc1ccc2cc(CNC(C)C)c(=O)[nH]c2c1 | -9.38%
O=C(NC1CCCC1)C(c1ccc(F)cc1)N(C(=O)c1csnn1)C1CCCC1 (centres unmarked) | 9.14%
CCN(CC(=O)Nc1ccccc1OC)C(=O)CSCc1ccc(C)cc1 | -2.36%
CCc1nnc(NC(=O)CCC(=O)NC2CCCCCC2)s1 | 3.71%
Cc1oc(-c2ccc(-c3ccccc3)cc2)nc1CN(CCO)C(C)C | -44.1%
COc1ccc(CN2CCNC(=O)C2CC(=O)NCCCn2nnc3ccccc32)cc1C (centres unmarked) | -2.87%
O=C(NC1CCN(C(=S)Nc2ccc(Cl)cc2)CC1)c1ccco1 | -72.8%
COc1cccc(NC(=O)C2C3C=CC(O3)C2C(=O)O)c1 (centres unmarked) | 10.6%

SMILES | hERG current change (%, negative = inhibition) at 10uM
Cc1ccc(NC(=O)[C@H](C)NC(=O)C2CCN(C(=O)[C@@H](N)CC(C)C)CC2)cc1.Cl | 7.29%
CN(C)c1ccc(C(=O)Nc2ccc(S(=O)(=O)NC3=NCCCCC3)cc2)cc1 | -5.38%
CCOC(=O)c1cnc2c(OC)cccc2c1N1CCN(c2ccc(OC)cc2)CC1 | -47.1%
CC1CCN(c2ccccc2NC(=O)c2ccc(C#N)cc2F)CC1 | 5.07%
CCC1CCCCN1S(=O)(=O)c1ccc(C(=O)N(CCCN(C)C)c2nc3cc4c(cc3s2)OCO4)cc1.Cl (centres unmarked) | -56%
CC1(C)CC2CC(C)(CN2C(=O)COC(=O)c2cccc(O)c2)C1 (centres unmarked) | 6.76%
COc1ccc2c(c1)C1NC(=S)N[C@@](C)(O2)C1C(=O)Nc1ccccc1 (some centres unmarked) | -3.49%
COc1cc(OC)cc(C(=O)NNC(=O)c2cc(S(=O)(=O)N3CCOCC3)ccc2F)c1 | -1.89%
O=C(O)c1cn(Cc2ccccc2)c2ccc(Cl)cc2c1=O | -76.3%
CN(Cc1ccccc1)Cc1c[nH]c2ccccc12 | -16.5%
CCc1ccc(NC(=O)CSc2nc3ccccc3c(=O)n2CCCN2CCC(C)CC2)cc1 | -67.2%
COc1ccc(S(=O)(=O)c2ccc(OC)c(OC)c2)cc1OC | -12.2%
COCCc1nnc(NC(=O)Cc2ccccc2)s1 | 4.67%
C/C=C(\C)c1nnc(NC(=O)OCC)s1 | 8.46%
COc1nc2ccccc2nc1N1CCN(C)CC1 | -23.9%
COc1ccc(C(=O)C2CN(C)CC2c2ccc(Cl)cc2)cc1 (centres unmarked) | -73.1%
CCOC(=O)c1cnc2c(C)cc(Cl)cc2c1NCCCN1CCOCC1 | 1.44%
CCC(C)c1ccc(NC(=S)NC2CCN(Cc3ccccc3)CC2)cc1 (centres unmarked) | -61.8%
O=C1C=C(Nc2ccc(Cl)cc2)CC(c2ccco2)C1 (centres unmarked) | -1.85%
S=c1[nH]nc(Cc2cccs2)n1-c1cccc2ccccc12 | -10.4%
COC(=O)c1c(C)[nH]c(C(=O)/C=C/c2ccccc2)c1C | 1.52%
CC1CCN(C(=O)C2CCN(S(=O)(=O)c3ccc(-n4cnnn4)cc3)CC2)CC1 | -13.7%

SMILES | hERG current change (%, negative = inhibition) at 10uM
O=C(CN(C1CCCCC1)S(=O)(=O)c1ccc(F)cc1)NCc1ccncc1 | -41.9%
COc1ccccc1NS(=O)(=O)c1ccc(Cl)c(NC(=O)c2sc3cc(Cl)ccc3c2Cl)c1 | 22.1%
CCN(CC)CCNc1nc2c(c(=O)[nH]c(=O)n2C)n1CC(O)COc1ccc(Cl)cc1Cl (centres unmarked) | -70.2%
O=C(CN1CCN(c2ccc(F)cc2)CC1)NCc1ccc(F)cc1 | -43.9%
CN(C)CCCNc1ccc(-c2nn(C)c(=O)c3ccccc23)cc1[N+](=O)[O-] | -16%
CCOC(=O)C1(CCc2ccccc2)CCN(CC(O)CO)CC1 (centres unmarked) | -40.3%
CS(=O)(=O)NNC(=O)Cn1nnc(-c2ccc(OCc3ccccc3Cl)cc2)n1 | 18%
O=C(c1ccc(COc2ccc3c(c2)CCC3)o1)N1CCN(c2ccccc2)CC1 | 15.5%
COC(=O)c1cccc(CSc2nnc(-c3ccco3)n2-c2ccccc2)c1 | -33.9%
COc1ccc(CN2CCC(=O)N([C@H](CO)c3ccccc3)CC2)cc1 | 13.3%
Cc1ccc(NC(=O)CSc2nnc(-c3ccco3)o2)cc1 | 2.91%
COc1ccc(NC(=S)N(CCN2CCCCC2)Cc2ccco2)cc1 | -57.5%
O=C1c2ccccc2NC(c2c(Cl)cccc2Cl)N1Cc1ccccc1 (centres unmarked) | 7.98%
Cc1ccccc1C(=O)NCCCc1ccccc1 | 12.5%
CC(C)C(c1nnnn1C1CCCCC1)N1CCc2ccccc2C1 (centres unmarked) | 2.91%
O=C(NCC1CCCO1)c1ccc2c(=O)n(Cc3ccco3)c(SCC(=O)N3CCCC3)nc2c1 (centres unmarked) | -79.3%
O=c1cc(Cc2nnc(SCc3ccccc3)n2-c2ccc(Cl)cc2)[nH]c(=O)[nH]1 | 0.593%
CCOC(=O)c1c(-c2ccc(OC)cc2)oc2ccc(OC(=O)N(C)C)cc12 | 10.1%
O=C(CSc1n[nH]c(=O)n1C1CC1)c1c[nH]c2ccccc12 | 9.29%
Cc1ccc(S(=O)(=O)NC(C)(C)CN2CCNCC2)cc1 | -9.34%
C/C(=N\NC(=O)c1nnn(-c2nonc2N)c1CN1CCCCCC1)c1ccc(Br)cc1 | 24.6%
Cc1c(N(C)C)c(=O)n(-c2ccccc2)n1C | 19.1%

SMILES | hERG current change (%, negative = inhibition) at 10uM
COc1cccc(C(=O)C2CCCN(Cc3ccc4nsnc4c3)C2)c1 (centres unmarked) | -26%
COC(=O)CCC(=O)OC1(C)C(=O)C=C2C=C(C3CC3)N(C(CO)CO)C=C2C1=O (centres unmarked) | 5.72%
Cc1ccc2cc(C3CC(c4ccco4)=NN3S(C)(=O)=O)c(Cl)nc2c1 (centres unmarked) | -15%
COc1cc(/C=N/NS(=O)(=O)c2ccc3ccccc3c2)ccc1OCCN1CCOCC1 | -39.5%
CN1Cc2ccccc2CC1CNCc1c(C(=O)N2CCCC2)nc2ccccn12 (centres unmarked) | -73.5%
O=C(CCCn1ncn2c(cc3occc32)c1=O)N1CCc2ccccc2C1 | -63%
CCNC(=O)NC(=O)COC(=O)CCCSc1nc2ccccc2s1 | -8.6%
O=C(NCC(=O)N1CCN(C(=O)c2ccco2)CC1)c1ccc(Br)cc1 | -53.9%
COc1cc(CNCCO)cc(Br)c1OCc1cccs1.Cl | -8.81%
Clc1ccc(OCCCNCc2ccccc2)c(Br)c1.O=C(O)C(=O)O | -64.4%
CC(=O)c1c(C)[nH]c(C(=O)OCc2nc3ccsc3c(=O)[nH]2)c1C | -13.6%
O=C(NCCCN1CCCCC1)C1CC(=O)N(CCc2ccccc2)C1 (centres unmarked) | 12.3%
Cc1ccc(Nc2nc3ccccc3n3cnnc23)cc1C | 15.5%
COc1cc(Nc2ccccn2)cc(C(=O)Nc2cccc(C(F)(F)F)c2)c1 | -2.6%
CCOC(=O)C1=C(C)N=c2s/c(=C\c3ccc(O)c([N+](=O)[O-])c3)c(=O)n2C1c1ccccc1OC (centres unmarked) | -61.7%
CCOc1ccc(C(=O)Nc2ccc(CN3CCOCC3)cc2)cc1Cl | -56%
O=C(COc1cccc2c1CCN(Cc1ccc(Cl)cc1)C2=O)N1CCOCC1 | -60.2%
COc1ccc(C(=O)NCCCc2nc3ccccc3n2Cc2ccccc2C)cc1OC | -55.4%
CN(CC(N)=O)S(=O)(=O)c1ccc(F)cc1 | -15.7%
CN1C(=O)/C(=C/c2ccc(C(F)(F)F)cc2)Sc2ccc(C(=O)N3CCN(c4ccccn4)CC3)cc21 | 5.11%
